Reference: PMC5700166

target: GST-Hu-p50 (Homo sapiens, UniProt P19838 7-356); test: protein-binding microarray (PBM); PBM: ~300 nM protein, 6 mM HEPES pH 7.8, 80 mM KCl, 0.5 mM EDTA, 0.5 mM EGTA, 6% glycerol, 35 ng/ul poly-dIdC, 1% milk, 1 h, room temperature; Ap Aiptasia and Nv Nematostella (sea anemones) / Co Capsaspora / Aq Amphimedon (sponge) / Dm Drosophila / Hu human; RHD is the Rel homology domain; high values mean tight binding; details: dsDNA, one strand shown
Sequence (P19838 7-356): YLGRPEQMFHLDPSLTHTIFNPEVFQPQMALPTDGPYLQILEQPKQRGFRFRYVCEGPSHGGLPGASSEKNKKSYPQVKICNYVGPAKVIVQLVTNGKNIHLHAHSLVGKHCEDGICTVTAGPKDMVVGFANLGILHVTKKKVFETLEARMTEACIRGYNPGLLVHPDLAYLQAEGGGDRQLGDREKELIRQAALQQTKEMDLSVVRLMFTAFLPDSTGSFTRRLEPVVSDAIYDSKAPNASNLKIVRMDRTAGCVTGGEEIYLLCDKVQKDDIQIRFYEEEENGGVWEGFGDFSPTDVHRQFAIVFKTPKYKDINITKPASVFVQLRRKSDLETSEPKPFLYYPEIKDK

Row | Sequence | binding signal
1 | CCGATTAACATCACAGATTTCCCTGATGTTAATCGGGTCTTGATTCGCTTGACGCTGCTG | 4.4 z-score
2 | CCGATTAACATCAAGGGAAAAATTGATGTTAATCGGGTCTTGATTCGCTTGACGCTGCTG | 4.56 z-score
3 | CCGATTAACATCAAAGGGAATTCTGATGTTAATCGGGTCTTGATTCGCTTGACGCTGCTG | 4.99 z-score
4 | CCGATTAACATCAGAGGTGCTTCTGATGTTAATCGGGTCTTGATTCGCTTGACGCTGCTG | 1.84 z-score
5 | CCGATTAACATCAGGATTTTCCCTGATGTTAATCGGGTCTTGATTCGCTTGACGCTGCTG | 5 z-score
6 | CCGATTAACATCACGAAATTCCCTGATGTTAATCGGGTCTTGATTCGCTTGACGCTGCTG | 5.1 z-score
7 | CCGATTAACATCAGGTAATTACCTGATGTTAATCGGGTCTTGATTCGCTTGACGCTGCTG | 3.47 z-score
8 | CCGATTAACATCAATTTTTTCCCTGATGTTAATCGGGTCTTGATTCGCTTGACGCTGCTG | 4.43 z-score
9 | CCGATTAACATCAAGGGCTTCCCTGATGTTAATCGGGTCTTGATTCGCTTGACGCTGCTG | 1.06 z-score
10 | CCGATTAACATCAGTAGTGGGGCTGATGTTAATCGGGTCTTGATTCGCTTGACGCTGCTG | 1.09 z-score
11 | CCGATTAACATCAAATTCCCACGTGATGTTAATCGGGTCTTGATTCGCTTGACGCTGCTG | 2.98 z-score
12 | CCGATTAACATCACCCTTGGGAATGATGTTAATCGGGTCTTGATTCGCTTGACGCTGCTG | 1.55 z-score
13 | CCGATTAACATCACAATAACGGGTGATGTTAATCGGGTCTTGATTCGCTTGACGCTGCTG | 1.74 z-score
14 | CCGATTAACATCAGGAAAAACCATGATGTTAATCGGGTCTTGATTCGCTTGACGCTGCTG | 1.05 z-score
